# Screening results from PubChem BioAssay.
# DRD3 agonist – qHTS of D3 Dopamine Receptor Agonist: qHTS | max activation, % | 0.58% of 410,000 active | D3R DiscoveRx beta-arrestin cells, luminescence, 90 min; in the data active = max activation above about 30%
# Target sequence (P35462 whole entry, looked up): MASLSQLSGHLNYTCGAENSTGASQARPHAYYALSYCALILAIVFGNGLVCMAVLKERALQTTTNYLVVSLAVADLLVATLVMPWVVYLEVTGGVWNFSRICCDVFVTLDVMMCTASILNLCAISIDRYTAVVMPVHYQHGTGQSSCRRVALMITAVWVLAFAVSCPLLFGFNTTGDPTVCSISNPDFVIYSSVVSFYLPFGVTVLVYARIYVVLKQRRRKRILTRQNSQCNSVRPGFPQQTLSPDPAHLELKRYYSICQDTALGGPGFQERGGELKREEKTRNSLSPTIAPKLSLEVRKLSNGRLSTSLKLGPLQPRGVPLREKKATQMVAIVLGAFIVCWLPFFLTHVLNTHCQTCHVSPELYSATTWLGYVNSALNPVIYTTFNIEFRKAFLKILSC
#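 Cells at 1500/well, incubated overnight, then treated with pinned compounds (dopamine as control) for 90 min at 37 degrees C. DiscoveRx reagent added for 30 - 60 minutes at room temperature; luminescence read.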
# DRD3 antagonist – qHTS of D3 Dopamine Receptor Antagonist: qHTS; D(3) dopamine receptor (Homo sapiens), P35462; D3R cells, DiscoveRx beta-arrestin luminescence, antagonist mode; hits give low values; max response, negative = inhibition, %; 2.5% of 360,000 active; AID 652054, 2013; in the data active = max response below about -50%; inconclusive = no clear call, values can overlap the other calls
#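 Cells expressing the human receptor were seeded at 1500 cells/well, incubated overnight at 37 degrees C in 5% CO2, then exposed to library compounds with dopamine controls for 90 minutes at 37 degrees C before luminescent detection.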
# D1 ag – Allosteric Agonists of the Human D1 Dopamine Receptor: qHTS | D(1A) dopamine receptor (Homo sapiens), P21728 | HEK293 T-REx D1 cells, calcium flux, agonist mode | activation, % at 2 µM | 1% of 360,000 active | AID 504660, 2011; in the data active = activation above about 30%
#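 Agonism was scored from calcium flux recorded over 180 s (1 read/s) after pintool compound addition, following a 10-cycle baseline. Cells were inducible force-coupled HEK293 TREx D1, plated overnight at 30 C and loaded with no-wash calcium dye.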
# D1 potentiator – Potentiators of Human D1 Dopamine Receptor: qHTS | HEK293 TREx D1 cells, calcium flux, dopamine EC20 potentiation | potentiation, % at 10 µM | 0.036% of 360,000 active | AID 504651, 2011; in the data active = potentiation above about 30%
# D1 antag – Antagonist of Human D 1 Dopamine Receptor: qHTS; activity change, negative = inhibition, % at 10 µM; 3.2% of 360,000 active; D(1A) dopamine receptor (Homo sapiens), P21728; HEK293 TREx D1 cells, calcium flux, dopamine EC80; hits give low values; in the data active = activity change below about -30%
#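 Compound effects on dopamine-evoked calcium signalling were measured in tetracycline-induced HEK293 Trex D1 cells. Dopamine at EC80 followed a 180 s compound pre-read, and fluorescence was tracked kinetically for 180 s more.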
# ERG Ets-DNA blk – qHTS for Small Molecule Inhibitors of the ERG Ets/DNA interaction; fluorescence polarization, His-ERG Ets domain / labelled DNA; AID 624246, 2012; 0.028% of 370,000 active; Transcriptional regulator ERG (Homo sapiens), P11308; Potency, µM (titrated, usually from 76.9 µM), usual class: inhibitors; active = well fitted inhibition curve with a large enough effect in the polarisation, with a control signal flat; inconclusive = small, poorly fitted or top-dose-only effect, or effect the other way, or a change in a side signal; inactive = no such curve, though single readings can be large or run the other way; the % refers to the polarisation;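 note: polarization taken with two DNA probes labelled with fluorescein and Texas red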
#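 His-tagged ERG Ets domain (1 uM in the protein solution; 300mM KCl, 50mM Tris-HCl, 1mM EDTA, 1mM DTT, pH 7.5) received compound, then a probe mix of 5 nM fluorescein-DNA and 100nM Texas-615-DNA. Fluorescence polarization was read for both dyes.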
# A number is an active result; - = inactive; ? = inconclusive; . = no result shown; ! = repeats disagree. Hits are enriched below; roughly 6.1% of the tested compounds scored in any of these assays.
SMILES,DRD3 agonist,DRD3 antagonist,D1 ag,D1 potentiator,D1 antag,ERG Ets-DNA blk
CNC(=O)NC(=O)C(NC1CCCc2ccccc21)c1ccccc1 (stereo not drawn),-,-,-,-,-33,-
Cc1nnc(NC(=O)c2ccc(S(=O)(=O)N(C)Cc3ccccc3)cc2)o1,-,-72,-,-,-,-
CCOC(=O)/C(=C\C=C1/Sc2cc(OCC)c(OCC)cc2N1CC)C(C)=O,-,-,329,-,-43,-
COc1ccccc1Cn1c(C)c(C(=O)NCc2ccc(C#N)cc2)sc1=O,-,-,.,.,.,.
CCC(C)NC(=O)CN1C(=O)NC2(CCOc3ccccc32)C1=O (stereo not drawn),-,-,-,-,-,-
O=C(NCCN1CCCCC1)c1cc2ccccc2[nH]1,-,-72,-,-,-,-
CCc1ccccc1NC(=O)c1ccc(Cn2cc([N+](=O)[O-])cn2)cc1,-,-,38,-,-,-
CCOc1ccc(S(=O)(=O)n2cnc(C)c2)cc1,-,-,-,-,-44,-
Cc1nc2c(-c3ccc(F)cc3)c(C)nn2c(C)c1CCC(=O)NCc1cccc(Cl)c1,-,.,-,-,-39,-
CCOC(=O)NC(NCCc1ccccc1)(C(F)(F)F)C(F)(F)F,31,-,-,-,.,.
S=C(Nc1ccc(Cl)c(Cl)c1)NC1CCCCC1,-,-,-,-,-41,-
Cc1cc(C)n2nc(N)c(N=Nc3ccc4c(c3)OCO4)c2n1,-,-,-,-,-,-
O=C(CCn1c(=S)[nH]c2cc3c(cc2c1=O)OCO3)NCc1cccc(Cl)c1,-,-,-,-,-,-
CCC(=O)Nc1ccc(-c2nnc(SCC(=O)Nc3nccs3)n2C)cc1,-,-,-,-,-,-
COc1cccc(CN2C(=O)C(C)Oc3ccccc32)c1 (stereo not drawn),-,-,-,-,-,-
CCOc1cc(/C=N/NC(=O)CSc2nncn2C)ccc1OC(=O)c1ccc(Cl)cc1,-,-,-,-,-55,-
CC(=O)Oc1ccc(C(=O)Cc2ccc3ccccc3n2)c(O)c1C,-,-,32,-,-,-
CCn1ncc(Br)c1C(=O)Nc1cc(C)on1,-,-,-,-,-,-
COc1ccc(CNS(=O)(=O)c2cc3c(cc2C)N(C)CCO3)cc1,-,-,-,-,-,-
CCN1CCN(CCCNC(=O)CCC(=O)N2CCOc3ccc(Cl)cc32)CC1,-,-,-,-,-,-
O=C(Nc1nc2c(s1)CN(Cc1ccccc1)CC2)c1cccc(S(=O)(=O)N2CCc3ccccc32)c1,-,-,73,-,-,-
CN1CCN(c2ccc(NC(=O)CSc3nnnn3-c3ccccc3F)cc2)CC1,-,-,-,-,-45.6,-
CC(=O)Nc1ccc(OCC(O)CN2CCN(c3ccc(F)cc3)CC2)cc1 (stereo not drawn),-,?,-,-,-,-
CCCc1cc(=O)oc2cc(C)cc(OCC(=O)N3CCC(C(=O)O)CC3)c12,-,-,-,-,-64,-
O=C(CCc1ccccc1)Nc1cc2c(cc1Cl)OCCO2,-,-,-,-,-30,-
SMILES,DRD3 agonist,DRD3 antagonist,D1 ag,D1 potentiator,D1 antag,ERG Ets-DNA blk
Cc1ccc(-n2nc(C(N)=O)nc2-c2ccccc2)cc1,-,-,-,-,-,-
CN1C(c2ccc(F)cc2)=CS/C1=C(/C#N)c1nnc(N2CCOCC2)n1-c1ccccc1,-,-,-,-,-,-
Cc1cc2ncn(C3CC(O)C(CO)O3)c2cc1C (stereo not drawn),-,-,.,.,.,-
CC(C)CN(CC(C)C)C(=O)COc1ccccc1C(N)=O,-,-,-,-,-35,-
CCOC(=O)C1Nc2c(F)cc(C)cc2C2c3ccccc3CC12 (stereo not drawn),-,-54,.,.,.,-
COc1ccccc1N1CCN(C(c2cccs2)C(C)NC(=O)C(=O)N2CCOCC2)CC1 (stereo not drawn),-,-,-,-,-,-
Cc1c(N2C(=O)/C(=C3\C(=O)N(CC(=O)O)c4ccccc43)SC2=S)c(=O)n(-c2ccccc2)n1C,-,-,-,-,-,-
CC(=O)Nc1ccc(C(=O)CSc2cc(C)c3cccc(C)c3n2)cc1,41,-,-,-,-,-
CCOC(=O)c1c(C)[nH]c(C2=NNC(=Nc3ccc(OCC)cc3)SC2)c1C,-,-,-,-,-72,-
O=C1c2ccccc2C(=O)N1CCc1csc(-c2ccc(F)cc2)n1,30.2,-,-,-,-,-
O=C(NCCCN1CCc2ccccc2C1)Nc1ccc(Cl)cc1,-,-92,-,-,-,-
O=C(Nc1ccc(Cl)cc1)c1ccc(CN2CCc3ccccc3C2)cc1,-,-,-,-,-,-
Cc1cc(C)c(CN2CCN(CCCn3cnc(C(=O)Nc4ccc(C)c(C)c4)n3)CC2)c(C)c1,-,-,.,.,.,-
NC(=O)c1cc2cc(Cl)ccc2oc1=Nc1cccc(C(F)(F)F)c1,-,-,-,-,-33,-
Cc1ccc(CN2CCN(/N=C/c3ccc(Cl)c([N+](=O)[O-])c3)CC2)cc1,-,?,-,-,-,-
CN(C)CCOC(=O)C12CC3CC(CC(C3)C1)C2,-,?,-,-,-,-
O=C(NCCCN1CCN(c2cccc(Cl)c2)CC1)c1sc2ncccc2c1-n1cccc1,-,.,-,-,-35,-
CCSc1nc2ccccc2c(OCc2cc(C(=O)OC)ccc2OC)c1C(=O)OC,-,.,40,-,-62,-
COc1ccc(S(=O)(=O)n2cccc2)cc1OC,-,-,-,-,-34.5,-
COc1ccc(/C=C/C(=O)OCC(=O)c2ccccc2F)cc1,-,-,.,.,.,.
Cc1ccc(-c2nc3c(Cl)cc(C(F)(F)F)cn3c2Cc2ccsc2)cc1,-,-58.5,.,.,.,.
O=C(CSc1nnc(COc2ccccc2F)n1-c1ccccc1)NC1CCS(=O)(=O)C1 (stereo not drawn),-,-,-,-,-,-
CC(C)N(C(=O)COC(=O)c1ccc(Cl)nc1)C(C)C,-,-,-,-,-,-
Cc1ccc2nc(/C(C#N)=C/c3ccc(-c4cccc([N+](=O)[O-])c4)o3)[nH]c2c1,-,-,47,-,-,.
Cc1ccccc1N=Nc1c(C)[nH]n(-c2ccccc2)c1=O,-,-,-,-,-,-
CSCc1nnc(NC(=O)c2ccc(S(=O)(=O)N(CC(C)C)CC(C)C)cc2)o1,.,.,-,-,-,.
Cc1ccc(OCc2ccc(C(=O)NCC3CCCO3)cc2)cc1C (stereo not drawn),-,-,-,-,-,-
